PubChem BioAssay (NCATS)
Records with an inconclusive call do not appear. Activity calls are given as the source filed them. The call rests on the fitted dose curve; in most records, active means well fitted inhibition curve with a large enough effect in the signal ratio, with a control signal flat (not every such curve was filed as active); inconclusive means small, poorly fitted or top-dose-only effect, or effect the other way, or a change in a side signal; inactive means flat fitted curve, though single readings scatter; the % refers to the signal ratio.

biological target: Glucocorticoid receptor (Homo sapiens) (UniProt P04150); assay: qHTS assay for small molecule antagonists of glucocorticoid receptor signaling (AID 588533); conditions: HeLa MMTV-bla, GRE beta-lactamase ratio, antagonist mode, 18 h; series mostly up to 76.8 µM; activity change, negative = inhibition: at the top concentration
Description: NIH Chemical Genomics Center [NCGC] U.S. Environmental Protection Agency [EPA] National Institutes of Environmental Health Sciences [NIEHS] National Toxicology Program [NTP] NCGC Assay Overview The Glucocorticoid receptor (GR), a nuclear receptor subfamily member and its natural ligands includes […] etc. The GR is a validated drug target for inflammation. GR ligands such as dexamethasone are clinically available as anti-inflammatory drugs. Glucocorticoids implicate a role in carbohydrate, protein and lipid metabolisms and programmed cell death. They are also a component of many chemotherapy regimens for the treatment of leukemias, lymphomas, and myelomas because of their role in the induction of apoptosis.
NCGC Assay Protocol Summary Using a beta-lactamase reporter-gene under control of glucocorticoid response element (GRE), a cell-based assay [CellSensor MMTV-bla HeLa cell line assay developed by Invitrogen] was used to measure GR ligands signaling. CellSensor MMTV-bla HeLa cells were used with assay medium containing 1% charcoal/dextran treated FBS, 0.1 mM NEAA, 1 mM sodium pyruvate and 25mM HEPES. The assay was performed in clear bottom black Greiner 1536-well plates. Library compounds were measured for their ability to inhibit the reporter gene activity. Compounds were screened in a titration series in 1536-well format. […] Data was normalized relative to Dexamethasone control (2 nM, 100%), and DMSO only wells (basal, 0%). Concentration-response titration points for each compound were fitted to the Hill equation yielding concentrations of half-maximal inhibition (IC50) and maximal response (efficacy) values. qHTS protocol for GR beta-lactamase assay in antagonist mode [Step] [Parameter] [Value] [Description] 1. Reagent; 5 uL; 1500 cells/well 2. Incubation; 37 C for 3-5 hrs 3. Compounds; 23 nL; 0.59 nM to 92 uM 4. […] Agonist (Stimulator); 1uL; Dexamethasone at 2 nM (final) concentration 6. Incubation; 37 C for 18 hrs 7. Detection reagent; 1 uL of CCF4-dye 8. Incubation; RT for 2 hrs 9. Detection; Fluorescence; Envision plate reader
On the % scale 0 is the no-effect control and ±100 the full control effect.

Chain of Glucocorticoid receptor (Homo sapiens) (P04150 whole entry, looked up): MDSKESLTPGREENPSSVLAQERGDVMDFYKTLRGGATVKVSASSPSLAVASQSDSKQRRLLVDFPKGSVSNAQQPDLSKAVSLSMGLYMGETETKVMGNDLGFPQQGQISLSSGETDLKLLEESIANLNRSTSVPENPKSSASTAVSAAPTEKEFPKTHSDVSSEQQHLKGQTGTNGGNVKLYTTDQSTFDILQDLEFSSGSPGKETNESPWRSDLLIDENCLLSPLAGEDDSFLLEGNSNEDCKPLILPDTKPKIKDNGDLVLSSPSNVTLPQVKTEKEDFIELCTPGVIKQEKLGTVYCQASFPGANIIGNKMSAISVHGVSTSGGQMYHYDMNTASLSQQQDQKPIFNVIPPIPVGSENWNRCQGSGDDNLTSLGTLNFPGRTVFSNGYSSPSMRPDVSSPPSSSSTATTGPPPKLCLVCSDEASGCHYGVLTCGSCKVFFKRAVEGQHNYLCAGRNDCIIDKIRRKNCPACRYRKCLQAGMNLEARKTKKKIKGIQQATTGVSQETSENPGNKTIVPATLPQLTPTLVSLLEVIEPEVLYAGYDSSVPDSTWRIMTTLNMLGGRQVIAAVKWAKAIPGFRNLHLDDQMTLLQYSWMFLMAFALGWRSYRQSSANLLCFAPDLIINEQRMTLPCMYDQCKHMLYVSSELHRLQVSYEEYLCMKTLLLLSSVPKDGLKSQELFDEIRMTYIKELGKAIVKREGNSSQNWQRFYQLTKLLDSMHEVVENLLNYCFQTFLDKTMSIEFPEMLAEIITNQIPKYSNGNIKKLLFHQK

Row | SMILES | activity change, negative = inhibition | outcome
1 | CC(O)CN(CCN(CC(C)O)CC(C)O)CC(C)O (stereo unspecified) | 21.4% (inactive) | –
2 | NC(=O)N/N=C/c1ccc([N+](=O)[O-])o1 | – | inactive
3 | Nc1ccc(S(=O)(=O)Nc2nccs2)cc1 | -7.1% (inactive) | –
4 | CNC(=O)Oc1ccc2c(c1)[C@]1(C)CCN(C)[C@@H]1N2C | 13.7% (inactive) | –
5 | NCCNCCNCCN | -10.8% (inactive) | –
6 | Oc1cccc(O)c1 | -3.27% (inactive) | –
7 | CC(O)COc1ccccc1 (stereo unspecified) | -4.57% (inactive) | –
8 | O=C1c2c(O)cccc2Cc2cccc(O)c21 | 12.4% (inactive) | –
9 | NCCNCCNCCNCCN | – | inactive
10 | COc1ccccc1O | – | inactive
11 | CCOC(=O)c1ccc(O)cc1 | 0.188% (inactive) | –
12 | CC1=C(/C=C/C(C)=C/C=C/C(C)=C/C(=O)O)C(C)(C)CCC1 | -42.1% (inactive) | –
13 | O=C1O[C@H]([C@@H](O)CO)C(O)=C1O | 3.63% (inactive) | –
14 | CCCCCCCCCCCCOS(=O)(=O)O | – | inactive
15 | CCCc1c(OCCCCc2nn[nH]n2)ccc(C(C)=O)c1O | -20.6% (inactive) | –
16 | CC1(C)[C@@H]2CC[C@@]1(C)C(=O)C2 | -4.3% (inactive) | –
17 | Cc1cc(CC(=O)O)n(C)c1C(=O)c1ccc(Cl)cc1 | 40.7% (inactive) | –
18 | CCCCC(CC)COC(=O)c1ccccc1O (stereo unspecified) | -11.1% (inactive) | –
19 | CC12CCC(CC1)C(C)(C)O2 | -21.6% (inactive) | –
20 | CCCCOC(=O)c1ccc(O)cc1 | – | inactive
21 | NC(=O)c1ncn([C@@H]2O[C@H](CO)[C@@H](O)[C@H]2O)n1 | -3.41% (inactive) | –
